# Laboratory results: ChEMBL document CHEMBL1201862, “PubChem BioAssay data set” (2004)
# Hit rate of the full screen: of about 400,000 compounds, about 2,100 (0.53%) were called active. Not shown: some 14% with an inconclusive outcome. The rule behind the calls is not given here. The list comes from a sample in which actives are over-represented; it also holds similar structures and randomly drawn compounds.
# Biological target: Ataxin-2 (Homo sapiens) (UniProt Q99700)
# Test: qHTS for Inhibitors of ATXN expression.
# Assay type: functional
# Sequence of Ataxin-2 (Homo sapiens) (Q99700 whole entry): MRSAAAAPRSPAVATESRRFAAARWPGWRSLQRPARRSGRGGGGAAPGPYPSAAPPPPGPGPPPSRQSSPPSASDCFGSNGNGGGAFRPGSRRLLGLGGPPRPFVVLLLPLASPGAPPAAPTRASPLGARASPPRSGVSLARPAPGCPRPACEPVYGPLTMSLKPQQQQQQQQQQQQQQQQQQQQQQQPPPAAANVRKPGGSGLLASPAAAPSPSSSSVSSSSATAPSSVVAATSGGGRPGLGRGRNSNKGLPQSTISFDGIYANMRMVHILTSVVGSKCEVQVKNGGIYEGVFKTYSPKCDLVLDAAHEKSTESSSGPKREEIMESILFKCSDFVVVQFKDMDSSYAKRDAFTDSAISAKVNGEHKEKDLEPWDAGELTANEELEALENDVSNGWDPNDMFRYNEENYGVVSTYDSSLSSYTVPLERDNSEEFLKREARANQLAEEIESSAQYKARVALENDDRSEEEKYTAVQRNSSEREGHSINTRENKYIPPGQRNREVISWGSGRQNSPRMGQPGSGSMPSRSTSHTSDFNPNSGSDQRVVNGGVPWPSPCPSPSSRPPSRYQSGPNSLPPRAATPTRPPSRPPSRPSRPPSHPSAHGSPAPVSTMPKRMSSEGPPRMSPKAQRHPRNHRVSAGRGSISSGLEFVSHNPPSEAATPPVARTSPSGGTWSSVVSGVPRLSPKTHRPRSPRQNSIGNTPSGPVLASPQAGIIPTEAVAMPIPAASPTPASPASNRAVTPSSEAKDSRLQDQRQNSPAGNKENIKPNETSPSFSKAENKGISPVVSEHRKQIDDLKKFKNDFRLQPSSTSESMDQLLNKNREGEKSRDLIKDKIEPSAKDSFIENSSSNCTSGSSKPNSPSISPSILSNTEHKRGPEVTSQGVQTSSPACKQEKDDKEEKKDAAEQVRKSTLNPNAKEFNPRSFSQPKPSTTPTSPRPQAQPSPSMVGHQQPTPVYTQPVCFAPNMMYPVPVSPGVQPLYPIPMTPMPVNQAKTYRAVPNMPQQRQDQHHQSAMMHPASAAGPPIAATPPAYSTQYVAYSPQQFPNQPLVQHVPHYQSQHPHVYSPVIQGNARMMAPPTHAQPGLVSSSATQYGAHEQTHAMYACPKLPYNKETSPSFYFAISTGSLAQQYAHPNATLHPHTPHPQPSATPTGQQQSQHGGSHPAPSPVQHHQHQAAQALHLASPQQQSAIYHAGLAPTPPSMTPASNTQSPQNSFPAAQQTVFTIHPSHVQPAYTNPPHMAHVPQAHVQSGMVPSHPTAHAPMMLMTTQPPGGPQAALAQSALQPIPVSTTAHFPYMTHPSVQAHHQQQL
row,SMILES,Potency
1,CCNc1cc2oc(=O)c(CN3CCOCC3)c(C)c2cc1C,inactive
2,C=CCC[C@@H](Cc1ccc(F)cc1)C(=O)OC[C@@H](C)NC(=O)[C@H](CC=C)CC(=O)N(CCO)Cc1ccccc1,39.8 µM (active)
3,Cn1c(=O)c(/C=C/c2ccc(F)cc2)nc2ccccc21,inactive
4,CCN1C=C(C(=O)OC)C(c2cccc(OC)c2OC)C(C(=O)OC)=C1,inactive
5,Cn1nc(-c2ccccn2)nc2c(=O)n(C)c(=O)nc1-2,17.8 µM (active)
6,Cc1cccc(N2CC(c3nc4ccccc4n3C)CC2=O)c1C (stereo unspecified),inactive
7,O=C1OCCN1C(=O)[C@H]1[C@H](c2ccc(F)cc2)C(c2cccc(Cl)c2)=NN1c1ccccc1,inactive
8,CCOC(=O)C1C(=O)C=C(c2ccc(NS(C)(=O)=O)cc2)CC1c1ccco1 (stereo unspecified),inactive
9,Cc1nnc(SC(=O)N2c3ccccc3Sc3ccccc32)s1,25.1 µM (active)
10,O=C(CNC(=O)OCc1ccccc1)Oc1cc2oc(=O)cc(-c3ccccc3)c2cc1Cl,inactive
11,CCCCCC[n+]1ccccc1C=Cc1ccc(N(C)C)cc1,7.94 µM (active)
12,COc1ccc(C2=CC(c3ccc(N(C)C)cc3)n3nnnc3N2)cc1 (stereo unspecified),inactive
13,CCN(c1ccccc1)S(=O)(=O)c1ccc(NC(=O)c2nc(S(C)(=O)=O)ncc2Cl)cc1,17.8 µM (active)
14,O=C(CN1C(=O)NC(Cc2c[nH]c3ccccc23)C1=O)Nc1cccc(S(=O)(=O)N2CCCC2)c1 (stereo unspecified),inactive
15,COc1ccc(C2CC(c3cccc(F)c3)=NN2c2ccc(S(N)(=O)=O)cc2)cc1 (stereo unspecified),inactive
16,CCCNC(=O)c1ccc2c(O)c(O)c(-c3ccsc3)nc2c1,inactive
17,Cc1ccc(N2C(=O)/C(=C\Nc3ccccc3-c3nnc(S)nc3O)c3ccccc3C2=O)c(C)c1,17.8 µM (active)
18,Cc1ccc(C2OC34CCCCCC3C(C#N)(C(=N)O4)C2(C#N)C#N)cc1 (stereo unspecified),inactive
19,COc1ccc(OC)c(CN2CCN(Cc3cc(=O)oc4cc(O)ccc34)CC2)c1,inactive
20,COc1ccccc1Nc1nn2c(=O)c3ccc(C(=O)NCCC4=CCCCC4)cc3nc2s1,6.31 µM (active)
21,COc1ccccc1CNC(=O)c1cnn(-c2nccc(-c3cccs3)n2)c1C,inactive
22,Cc1c(CCOC(=O)C2C3CC4CC(C3)CC2C4)sc[n+]1CC(=O)c1ccc(Br)cc1 (stereo unspecified),20 µM (active)
23,Cc1ccc(S(=O)(=O)N2CCCCC2)cc1C(=O)N(C)CC(=O)Nc1ccc(Cl)c(C(F)(F)F)c1,35.5 µM (active)
24,Cc1ccc(-n2ncc(C(=O)NCCN3CCc4ccccc4C3)c2C2CCN(C(=O)OC(C)(C)C)CC2)c(C)c1,20 µM (active)
25,Cc1cc(C)c(C(=O)CSc2nc(C)cc(C)c2C(N)=O)c(C)c1,inactive
26,COC(=O)C1CCN(C(c2cc(OC)c(OC)c(OC)c2)c2sc3nc(C)nn3c2O)CC1 (stereo unspecified),inactive

row,SMILES,Potency
1,O=C(COC(=O)c1ccccc1C(=O)c1ccc(Cl)c([N+](=O)[O-])c1)NC1CCCCCC1,35.5 µM (active)
2,CC1CC(Nc2ccccc2)c2ccccc2N1C(=O)c1ccncc1 (stereo unspecified),inactive
3,O=C(COC(=O)/C=C/c1ccc(Br)o1)NC1CCCCC1,inactive
4,COc1ccccc1N(C(C)=O)C1=C(Cl)C(=O)c2ccccc2C1=O,inactive
5,CSC1=N/C(=C/c2cccnc2)C(=O)N1Cc1ccccc1,inactive
6,COC(=O)c1cc(S(=O)(=O)NCC2CCN(Cc3cc(C)ccc3C)CC2)cn1C,inactive
7,CCOC(=O)c1c(C)[nH]c2c1-c1ccccc1C(=O)C2=O,2.82 µM (active)
8,COc1ccccc1-c1sc2ccccc2c1-c1ccc(OCCN2CCCCC2)cc1,35.5 µM (active)
9,C#CCOCCOCCOCCNc1nc(N2CCN(C(=O)CCCCCCCCCCNC(=O)[C@H]([C@@H](C)CC)n3cc(CCCCN=C(N)N)nn3)CC2)nc(N2CCN(C(=O)CCCCCCCCCCNC(=O)[C@H](CO)n3cc(CCCSC)nn3)CC2)n1,35.5 µM (active)
10,CCCc1cc(NCCCN(C)C)n2c(nc3ccccc32)c1C#N,inactive
11,O=C(/C(=C\c1ccccc1)c1nc2ccccc2[nH]1)c1ccc(Cl)cc1,15.8 µM (active)
12,O=C(CSc1ccc(-c2cccs2)nn1)Nc1ccccc1F,inactive
13,O=S(=O)(O)c1cccc2cccc(Nc3ccccc3)c12,inactive
14,CN(c1ccccc1)c1ccc(/C=C/[N+](=O)[O-])cc1,25.1 µM (active)
15,O=C(O)c1cc(Cl)ccc1-c1ccc(/C=C/c2cc(C(F)(F)F)nc(O)n2)o1,inactive
16,Cc1cc(C(=O)c2ccc(Cl)cc2)c(NC(=O)CCl)s1,39.8 µM (active)
17,COc1ccc(C2C3=C(O)CC(C)(C)CC3=Nc3c2c(=O)[nH]c(=O)n3Cc2ccccc2)cc1OC (stereo unspecified),inactive
18,COC(=O)N1C(=O)[C@@](c2ccccc2)(C2CCCC2)N1C(=O)OC,17.8 µM (active)
19,COc1ccc2nc(C)cc(N/N=C/c3cccc(OC)c3O)c2c1,35.5 µM (active)
20,CCC1S/C(=N/N=C/c2ccco2)N(Cc2ccccc2)C1=O (stereo unspecified),inactive
21,Cc1[nH]n(-c2ccc(Cl)cc2)c(=O)c1N=Nc1cccnc1,inactive
22,COc1cc(NC(=O)CN2CCN(S(=O)(=O)/C=C/c3ccccc3)CC2)cc(OC)c1OC,inactive
23,O=C(Nc1ccc(Cl)cc1)c1cnn2c1NC(c1ccccc1)=CC2c1ccccc1 (stereo unspecified),inactive
24,COc1cccc2sc3cc(NCc4ccc(C)o4)ccc3c(=O)c12,inactive
25,COc1cc2c(cc1OC)CN(S(=O)(=O)c1ccccc1F)CC2,inactive
26,Cc1ccc(Cn2c(C(=O)O)c(CNCc3ccc(C)o3)c3ccc(C)cc32)cc1,35.5 µM (active)

row,SMILES,Potency
1,COc1ccc(-c2ccc3c(N)c(C(=O)NC(C)C)sc3n2)cc1OC,inactive
2,Cc1cc(C)n(-c2ccc(C(=O)NCC(=O)Nc3cc(Cl)ccc3Cl)cc2)n1,inactive
3,CCN(CC(=O)NCc1cccs1)S(=O)(=O)c1ccc([N+](=O)[O-])cc1,inactive
4,OC1=C2C(=Nc3ccccc3SC2c2ccc(C(F)(F)F)cc2)c2ccccc21 (stereo unspecified),31.6 µM (active)
5,N#Cc1c(N2CCCC2)ccc(Br)c1Cl,inactive
6,CC(C)(C)N(CC#CCC(O)(c1ccccc1)c1ccccc1)CCO,inactive
7,S=C(Nc1ccc2nc(-c3ccccn3)c(-c3ccccn3)nc2c1)N1CCOCC1,inactive
8,CCN(CC(=O)Nc1ccc(NC(C)=O)cc1)C(=O)CSC(=S)N1CCCC1,3.55 µM (active)
9,COCCn1c(=N)c(C(=O)NC2CCCC2)cc2c(=O)n3cc(C)ccc3nc21,inactive
10,CCN1/C(=C\c2ccc3ccccc3[n+]2CC)Sc2cc(C)ccc21,44.7 µM (active)
11,Cc1c(Cl)cccc1NC(=O)CN1CCN(CCNC=C2C(=O)CC(c3ccccc3)CC2=O)CC1 (stereo unspecified),inactive
12,CCOc1ccccc1-c1nc(-c2ccc(C)nc2OC)no1,inactive
13,O=C(NCCc1csc(-c2cccnc2)n1)c1ccc(Br)o1,inactive
14,CCc1cccc(NC(=O)C2CCN(c3ncnc4sc(C)c(C)c34)CC2)c1,33.6 µM (active)
15,O=C(COC(=O)c1cccnc1O)Nc1ccc(N2CCCCC2)cc1,inactive
16,CCC(=O)Oc1ccc2c(c1)O/C(=C\c1ccco1)C2=O,inactive
17,CCc1csc(CCNC(=O)C2CCC(=O)N(Cc3ccccc3F)C2)n1 (stereo unspecified),inactive
18,N#Cc1ccc(NC(=O)CSc2nc3nc(O)cc(O)c3s2)cc1,inactive
19,COc1ccc(C2=CC(c3ccco3)n3ncnc3N2)cc1 (stereo unspecified),inactive
20,Cc1ccc2c(CN(C)Cc3cccc(Cl)c3)cc(=O)oc2c1C,inactive
21,O=C(NC1CCCCC1)c1cccc2c1C(=O)c1ccc(N3CCC(Cc4ccccc4)CC3)cc1S2(=O)=O,inactive
22,O=C(COc1ccc(S(=O)(=O)N2CCOCC2)cc1Cl)NCc1ccc2c(c1)OCO2,inactive
23,CC(C)(C)c1ccc(C(=O)NCCn2c(N)c(C#N)c3nc4ccccc4nc32)cc1,inactive
24,N#Cc1c(-c2ccc(Cl)cc2)c2c([nH]c1=O)-c1ccccc1OC2,inactive
25,Clc1cccc(CNc2ccn3nc(-c4ccc(OCCN5CCOCC5)cc4)cc3n2)c1,28.2 µM (active)
26,COc1ccc(OC)c(/N=C/c2c(O)oc3ccccc3c2=O)c1,inactive

row,SMILES,Potency
1,CNc1nc(NCC2CCCCC2)c2sccc2n1,12.6 µM (active)
2,Cc1nc2sc(C(=O)c3ccccc3)c(N)c2c(C)c1C,inactive
3,CCCc1cc(NCc2ccccn2)n2c(nc3ccccc32)c1C#N,inactive
4,O=[N+]([O-])c1ccc(CSc2ncnc3ccccc23)cc1,inactive
5,O=C(NCc1ccccn1)C(=O)C1C(=O)Nc2ccccc21 (stereo unspecified),inactive
6,Cc1nn(CCN)c(C)c1Cl,inactive
7,Cc1cc(=O)oc2c(CN3CCN(CCO)CC3)c(O)ccc12,inactive
8,CCCc1nn(C)c(C(=O)Nc2cccc(CC)c2)c1Cl,inactive
9,N#Cc1c(NC(=O)/C=C/C(=O)O)sc2c1CCN(Cc1ccccc1)C2,inactive
10,O=C(Nc1ccc(N2CCOCC2)c(S(=O)(=O)Nc2cc(Cl)ccc2Cl)c1)c1cccnc1,inactive
11,CCN1C(=O)[C@@H]2Cc3c([nH]c4ccccc34)C(c3ccc(OC)cc3)N2C1=S (stereo partly specified),inactive
12,O=C(Nc1nc2c(s1)CN(Cc1ccccc1)CC2)c1c(F)cccc1F,inactive
13,S=C(NCc1ccccc1)N/N=C/c1cccs1,inactive
14,O=C(CCC(=O)N/N=C/c1cc(Cl)cc(Cl)c1O)NCc1ccccc1,inactive
15,O=C(CC1C(=O)NCCN1C(=O)Nc1ccccc1)Nc1ccc(F)cc1 (stereo unspecified),inactive
16,CCOc1ccc(C2C(C(=O)OC)=CN(CCOC)C=C2C(=O)OC)cc1,inactive
17,Cc1ccc2[nH]c(/C(C#N)=C\c3ccc([N+](=O)[O-])o3)nc2c1,8.91 µM (active)
18,O=S(=O)(CCN1C=CC(C(F)(F)F)=NCC1)c1ccc(Cl)cc1Cl,inactive
19,COCc1cc(C)nc(SCC(=O)Oc2ccc(Cl)cc2)c1C#N,inactive
20,Cc1ccc(/C=N/n2c(S)nnc2-c2ccccn2)o1,inactive
21,Cc1nc2c(o1)C(=O)c1ccccc1C2=Nc1ccccc1,31.6 µM (active)
22,Cc1ccc2[nH]c3c(c2c1)CN(C(=O)CN1CCCCC1)CC3,inactive
23,CC(C)(C)c1ccc(C(=O)NNc2ncccc2-n2cccc2)cc1,inactive
